Source: PubChem BioAssay (National Center for Advancing Translational Sciences (NCATS))
Hits are enriched below; roughly 10% of the tested compounds scored in any of these assays.
JMJD2A Tudor: inhibitors of human JMJD2A Tudor domain | hit rate 4.4% among 390,000 | O75164 | Potency, µM (series often up to 114 µM), hits mostly inhibitors | AlphaScreen JMJD2A-Tudor / H3K4me3 peptide binding; also: nearly all actives have a fitted effect of over 50% in size
HP1b binding inh: blocks HP1-beta chromodomain binding to methylated histone tails. AlphaScreen HP1-beta / biotin-H3K9me3 peptide binding. P83916. hit rate 0.56% among 390,000. Potency, µM (highest dose often 114 µM), actives largely listed as inhibitors. AID 540317; also: nearly all actives have a fitted effect of over 70% in size
Target sequence (P83916 whole entry, looked up): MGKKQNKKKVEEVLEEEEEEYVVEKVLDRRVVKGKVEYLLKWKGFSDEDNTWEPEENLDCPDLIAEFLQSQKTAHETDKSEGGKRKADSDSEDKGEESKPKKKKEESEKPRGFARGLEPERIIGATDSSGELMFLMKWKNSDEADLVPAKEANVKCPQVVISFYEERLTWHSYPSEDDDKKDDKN
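AlphaScreen: HP1-beta (50 nM) preformed 30 min with biotin-H3(1-18)K9me3 peptide (50 nM) in PBS pH 7.4, 0.01% Tween-20. Compound added for 30 min at RT, then streptavidin donor/nickel chelate acceptor beads (10 ug/mL) for 30 min.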
BAZ2B block: blocks human BAZ2B; Q9UIF8; AlphaScreen BAZ2B-H3K14Ac peptide displacement; Potency, µM (highest dose often 114 µM), usual class: inhibitors; hit rate 4.4% among 360,000; also: nearly all actives have a fitted effect of over 60% in size
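BAZ2B 50 nM plus b-H3(5-23)K14Ac 50 nM, PBS pH 7.4/0.01% Tween-20, 30 min RT; compound added (max 110 uM), 30 min RT; streptavidin donor/Ni-chelate acceptor beads 10 ug/mL final, 20 min dark; AlphaScreen read.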
G9a block: G9a (human) methyltransferase inhibition; Q96KQ7; G9a H3K9 monomethylation, AlphaScreen, 2 h; Potency, µM (doses to about 102 µM), actives largely listed as inhibitors; hit rate 8.8% among 350,000; AID 504332; also: nearly all actives have a fitted effect of over 75% in size
Target sequence (Q96KQ7 913-1193 limits assumed): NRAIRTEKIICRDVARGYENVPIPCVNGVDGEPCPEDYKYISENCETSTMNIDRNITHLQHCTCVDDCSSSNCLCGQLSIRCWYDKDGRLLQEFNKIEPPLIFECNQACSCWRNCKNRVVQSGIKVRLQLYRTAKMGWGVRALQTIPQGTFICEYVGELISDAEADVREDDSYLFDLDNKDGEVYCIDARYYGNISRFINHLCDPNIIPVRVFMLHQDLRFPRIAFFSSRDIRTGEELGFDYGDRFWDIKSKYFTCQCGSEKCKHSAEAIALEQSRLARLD
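Chemiluminescent proximity detection of H3K9 monomethylation, read after 10 min bead incubation in the dark. Reaction: 20 nM G9a, 500 nM biotin-H3K9 peptide, 20 uM SAM cofactor, 2 h, room temperature, following 15 min enzyme-compound preincubation.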
GLS inh: glutaminase GLS (human) inhibition. O94925. GLS enzymatic activity, qHTS titration. Potency, µM (doses to about 45.5 µM), most hits filed as inhibitors. hit rate 0.21% among 410,000
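Glutamate formation by hKGA was monitored fluorometrically using coupled glutamate oxidase, HRP and Amplex Red. Substrate was added as 1 mM L-glutamine solution; incubation was 30 min at RT after an initial read.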
Hits are given with their value; . = inactive; ? = inconclusive; / = no result given; [ ] = another dose, or the depositor's remark. Calls follow the shape of the dose curve; as a rule, active = well fitted curve in the direction sought with a large enough effect; inconclusive = small, poorly fitted or top-dose-only effect, or another doubt; inactive = no such curve, though single readings can be large; an effect the other way counts as inactive or inconclusive.

SMILES	JMJD2A Tudor	HP1b binding inh	BAZ2B block	G9a block	GLS inh
O=C(O)c1cc([N+](=O)[O-])c(NCc2cccnc2)c([N+](=O)[O-])c1	.	.	?	44.7µM	.
Fc1ccccc1-n1[nH]nnc1=S	?	?	?	7.9µM	.
Cc1cccc(C)c1C(O)c1ncc(-c2ccccc2Cl)[nH]1 (configuration not stated)	/	/	/	/	.
CC(=O)C1=C(C)NC(SCC(=O)c2ccccc2)=C(C#N)C1c1ccco1 (configuration not stated)	/	/	.	?	/
C#CCCC(=O)c1ccccc1/C=[N+](\[O-])c1ccccc1	?	.	.	.[0.501 µM]	.
CCn1c(SCC(=O)c2ccc(C)cc2)nnc1-c1ccoc1C	.	.	.	50.1µM	.
CCOC(=O)c1cnc(-c2ccccc2)nc1Oc1ccc(Cl)cc1	.	.	.	.	.
CCN(CC)CCN(C(=O)c1ccco1)c1nc2c(C)c(C)ccc2s1	?	.	?	.	.
CC(C)NC(=S)Nc1c(N)[nH]c(=O)[nH]c1=O	.	.	.	56µM	.
O=C1CC(=O)c2c1cccc2[N+](=O)[O-]	/	/	50µM	10µM	/
COc1ccccc1N1CCN(S(=O)(=O)c2c(C)nc3sccn3c2=O)CC1	.	.	.	.	.
Nc1ccc(S(=O)(=O)N2CCCN(S(=O)(=O)c3ccc4c(c3)OCCO4)CC2)cc1	89µM	/	/	/	/
COC(=O)COc1ccc(S(=O)(=O)N2CCN(c3ccccc3)CC2)cc1	.	.	.	.	.
O=C(c1ccc2c(=O)n(CC3CCCO3)c(=S)[nH]c2c1)N1CCN(c2ccccc2)CC1 (configuration not stated)	.	.	.	.	.
O=C1Nc2ccccc2SC1c1ccccc1Cl (configuration not stated)	.	.	/	/	.
O=C(NCc1ccccc1CN1CCCC1)c1ccc(S(=O)(=O)Nc2ccccc2)cc1	/	/	/	/	.
COc1ccc(N2CCN(C(=O)Cc3ccc(Cl)cc3)CC2)cc1	.	.	?	50µM	.
CN(C)c1ccc2c(c1[N+](=O)[O-])Cc1ccccc1-2	15.8µM	?	/	/	.
CCCc1c(C)[nH]c2ccc(C(=O)O)cc2c1=S	.[11.4 µM]	?	?	/	7.08µM
CC(C)c1ccc(Nc2c(-c3ccccn3)nc3ccccn23)cc1	32µM	?	22µM	?	.
O=C(NC1CCCCC1)c1ccc2c(c1)N(Cc1ccccc1Cl)C(=O)c1ccccc1S2	.	.	.	.	.
O=C(c1ccco1)n1nc(-c2ccccc2)nc1NCc1ccccc1Cl	.	.	.	.	.
O=C(N/N=C/c1cc([N+](=O)[O-])ccc1O)c1cc(-c2ccccc2)nc2ccccc12	?	.	32µM	?	.
COCC1CCN(C(=O)C2CCC(=O)N(C3CCCCCC3)C2)CC1 (configuration not stated)	.	.	.	/	.
Cc1oc(-c2cccc(Cl)c2)nc1Cn1c(SCc2ccccc2F)nc2ccncc21	.	.	.	.	.
SMILES	JMJD2A Tudor	HP1b binding inh	BAZ2B block	G9a block	GLS inh
O=C(Nc1nnc(S(=O)(=O)N2CCN(c3ccc(F)cc3)CC2)s1)c1ccco1	?	.	?	44.7µM	.
O=C(Cc1ccc(S(=O)(=O)N2CCOCC2)s1)Nc1cc(C(F)(F)F)ccc1N1CCCC1	?	.	.	50.1µM	.
CCc1ccc(-c2csc(-c3c[nH]c4ccccc34)n2)cc1	.	?	.	.	.
O=C(CSc1ccsc1[N+](=O)[O-])Nc1cc(F)ccc1F	45µM	?	20µM	35µM	?
COc1ccc(N2CCN(C(=O)c3oc4ccccc4c3C)CC2)cc1	40µM	?	/	35µM	?
Oc1ccc(Br)cc1/C=N/Nc1ncc(-c2ccccc2)cn1	.	.	.	.	.
CCn1c(CN2CCC(C)CC2)nc2cc(NC(=O)c3cccc([N+](=O)[O-])c3)ccc21	56µM	.	.	.	.
